Assay outcomes from PubChem.
A selection: hits, their analogues and other compounds. The true share with any hit is near 2.8%.
Shn3 inh set2: reduces Shn3 3'UTR luciferase signal in osteoblasts; Clone20 osteoblast Shn3 3'UTR firefly luciferase, 24 h; inhibition, % at 12.5 µM; actives 0.52% (n = 360,000); AID 588674;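 active = mean inhibition of at least 75% with every replicate also reaching 75%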;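 note: 0% = median of neutral control wells and 100% = pilot-screen positive control compound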
KKLEB tox: counter-screen for CF NF-kB inhibitors: cytotoxicity | KKLEB CF airway cells viability, ATPlite luminescence, overnight; active compounds read low; cells stimulated with P. aeruginosa culture filtrate | activity change (cytotoxicity), % at 5 µM | actives 0.36% (n = 360,000) | AID 602141;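 active = corrected activity change at or below -50% at 5 µM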
Peg3 promoter: inhibitors of Peg3 promoter | HeLa PEG-Prom luciferase reporter, luminescence, overnight | inhibition, % at 20 µM | actives 1.7% (n = 360,000) | AID 588405;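 active = inhibition of at least 50% at 20 µM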
MITF TRPM1 inh: reduces MITF-dependent TRPM1 promoter luciferase signal; SK-MEL-5 TRPM1 promoter luciferase, 24 h; actives 0.83% (n = 330,000); inhibition, % at 12.5 µM;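 active = mean inhibition across replicates of 60% or more, whatever share of single replicates reaches that level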
HIF-2a inh: inhibitors of HIF-2a; 786-0 RCC cells HIF-2a reporter, luciferase luminescence, overnight; inhibition, % at 18.8 µM; actives 0.72% (n = 360,000); AID 624352;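 active = inhibition of the luminescence signal of 40% or more relative to plate controls, in a single-dose primary screen at 18.75 µM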
CF NFkB inh: inhibitors of cystic fibrosis induced NF-kB | KKLEB NF-kB-GFP reporter, PAF-induced, GFP fluorescence overnight | inhibition, % at 5 µM | actives 0.86% (n = 360,000) | AID 588850;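 active = at least 50% inhibition at 5 µM, scaled per plate between neutral and stimulator controls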;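 note: PAF is a Pseudomonas aeruginosa culture filtrate used as stimulus; plate controls were PAF-stimulated DMSO wells for no effect and unstimulated DMSO wells for full effect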
Mdm2 MdmX conf: Mdm2/MdmX (human) interaction inhibition, confirmed. inhibition, % at 8 µM. SaOS-2 split-luciferase Mdm2/MdmX complementation, luminescence. shares compounds with HIF-2a inh. AID 504601. actives 99% (n = 740);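 active = mean inhibition of the luminescence signal across two replicates at or above 26 percent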
HIF-2a conf: confirmation of HIF-2a inhibitors. shares compounds with HIF-2a inh. 786-0 RCC cells, HIF-2a luciferase reporter luminescence, overnight. inhibition, % at 18.8 µM. actives 56% (n = 1,800);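 active = mean inhibition across four replicates of at least 40 percent at the single tested concentration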
HIF-1a cs: inhibits HIF-1a reporter, a counter-screen for HIF-2a inhibitors. shares compounds with HIF-2a inh. actives 72% (n = 1,800). AID 651589. inhibition, % at 18.8 µM. MiaPaCa-2 HIF-1a luciferase reporter, desferoxamine, overnight;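 active = mean inhibition of the reporter signal across four replicates at the single tested dose of 50% or more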
Active calls of the source: *.

`COc1cc(/C=C/C(=O)c2ccc3c(c2)OCO3)cc(OC)c1OC` gave Shn3 inh set2 64, KKLEB tox -10, Peg3 promoter 2, MITF TRPM1 inh 40, HIF-2a inh 44*, CF NFkB inh 35, HIF-2a conf 36 and HIF-1a cs 103*.
For Clc1cccc(C[n+]2cc(-c3ccccc3)n3c2CCC3)c1 the results were Shn3 inh set2 15, KKLEB tox -2, Peg3 promoter -12, MITF TRPM1 inh 15, HIF-2a inh -6 and CF NFkB inh 5.
CC(C)(C)OC(=O)N1CCCN(C(=O)Nc2ccc(C(F)(F)F)cc2)CC1 was read as Shn3 inh set2 13, KKLEB tox 6, Peg3 promoter -2, HIF-2a inh 16 and CF NFkB inh -14.
Screening Cc1ccc(Nc2nc(N)nc(CCl)n2)c(C)c1 returned Shn3 inh set2 -109, KKLEB tox -72*, Peg3 promoter 41, MITF TRPM1 inh -14, HIF-2a inh -95, CF NFkB inh 83* and Mdm2 MdmX conf 103*.
For O=C(N/N=C/c1ccc[nH]1)c1ccc(COc2cccc3cccnc23)cc1 the results were Shn3 inh set2 90*, KKLEB tox -54*, Peg3 promoter 89*, MITF TRPM1 inh 46, HIF-2a inh 25, CF NFkB inh 42 and Mdm2 MdmX conf 97*.
Screening COc1ccc(C(=O)Nn2c(SCC(=O)NCC3CCCO3)nc3ccccc3c2=O)cc1 (stereo not given) returned Shn3 inh set2 53, KKLEB tox -6, Peg3 promoter 13, MITF TRPM1 inh -2, HIF-2a inh 49*, CF NFkB inh 5, HIF-2a conf 60* and HIF-1a cs 49.
`COc1ccc(-c2csc(NCCc3nc4cc(C(=O)NCCCO)ccc4n3Cc3ccc(C)cc3)n2)cc1` gave Shn3 inh set2 22, KKLEB tox -8, Peg3 promoter 6, MITF TRPM1 inh 1, HIF-2a inh 17 and CF NFkB inh -13.
Screening O=C1CCC(=O)N1CN(C(=O)c1ccco1)c1ccc(Cl)c(Cl)c1 returned Shn3 inh set2 16, KKLEB tox -1, Peg3 promoter 5, MITF TRPM1 inh 14, HIF-2a inh 23 and CF NFkB inh -1.
Screening CCCNC(=O)c1nnsc1S(=O)c1ccc(Cl)cc1 (stereo not given) returned Shn3 inh set2 96*, KKLEB tox -5, Peg3 promoter 104*, MITF TRPM1 inh 67*, HIF-2a inh 44*, CF NFkB inh 84*, HIF-2a conf 25 and HIF-1a cs 99*.
`CSc1ncnc2c1ncn2CCCNCCc1ccccn1` gave Shn3 inh set2 -4, KKLEB tox 9, Peg3 promoter 6, HIF-2a inh 10 and CF NFkB inh -25.
`O=C(/C(=C\c1ccccc1)c1nc2ccccc2[nH]1)c1ccc(Cl)cc1` gave Shn3 inh set2 -65, KKLEB tox -14, Peg3 promoter 87*, MITF TRPM1 inh 20, HIF-2a inh 64*, CF NFkB inh 42, HIF-2a conf -155 and HIF-1a cs 100*.
Screening O=[N+]([O-])c1ccc(O)c(-c2nc(-c3ccccc3)c(-c3cccs3)[nH]2)c1 returned Shn3 inh set2 0, KKLEB tox -60*, Peg3 promoter 34, MITF TRPM1 inh 27, HIF-2a inh -4, CF NFkB inh 62* and Mdm2 MdmX conf 95*.
